This excerpt belongs to a sample that is enriched for hits.
Sm TGR block = inhibitors of Schistosoma mansoni thioredoxin glutathione reductase | Q962Y6 | purified TGR, DTNB reduction, TNB absorbance 405 nm | Potency, µM (titrated, usually from 114 µM), without a hit: top-dose activity change, negative = inhibition, hits mostly inhibitors | actives 3% (n = 360,000) | AID 485364; note: potency is the fitted concentration of half-maximal effect; % is set by controls: 0 for no effect and ±100 for the full control effect; nearly all actives have a fitted effect of over 60% in size
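First, TGR (20 nM dispensed) and NADPH were mixed with compound. Second, a 15 min room-temperature incubation followed. Third, further NADPH and then DTNB were added to start the reaction. Finally, TNB absorbance was monitored kinetically.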
LmPK inhibitor = LmPK (Leishmania mexicana) enzyme inhibition | Q27686 | purified LmPK, Kinase-Glo ATP luminescence, 1 h | Potency, µM (doses to about 57.5 µM), for the others: at the highest dose activity change, negative = inhibition, most hits filed as inhibitors | actives 0.37% (n = 290,000) | AID 1721; note: potency is the fitted concentration of half-maximal effect; % is set by controls: 0 for no effect and ±100 for the full control effect
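Pyruvate kinase activity monitored as ATP production (luciferase luminescence). Conditions: 0.1 nM enzyme, 0.5 mM PEP, 0.1 mM ADP, 1 h, RT; normalized against uninhibited and no-enzyme wells.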
Shiga toxin inh = Shiga toxin inhibition; Vero cells, Shiga toxin protein synthesis inhibition reporter; actives 9.2% (n = 290,000); inhibition, % at 38.7 µM; in the data active = inhibition mostly above about 28%, no sharp cut-off; inactive = mostly below about 43%; note: 0% is about no effect
Tb PYK inh = inhibitors of Trypanosoma brucei pyruvate kinase. TbPYK enzyme, Kinase-Glo Plus ATP luminescence, 45 min. Potency, µM (titrated, usually from 76.8 µM), inactives show at the highest dose activity, negative = inhibition, hits mostly inhibitors. actives 0.12% (n = 410,000); note: potency is the fitted concentration of half-maximal effect; % is set by controls: 0 for no effect and ±100 for the full control effect; nearly all actives have a fitted effect of over 50% in size
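Luminescent Kinase-Glo Plus end-point after 45 min room-temperature reaction of T. brucei pyruvate kinase started with 130 uM ADP (final). Buffer TEA 50 mM pH 7.2 with KCl, MgCl2, BSA, Tween-20; titration-based qHTS with fitted concentration-effect curves.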
CHX counter = counter-screen hit for Shiga toxin inhibitors, cycloheximide; actives 12% (n = 300,000); AID 2314; max response, %; cell reporter, cycloheximide protein synthesis inhibition counterscreen; in the data active = max response mostly above about 13%, no sharp cut-off; inactive = mostly below about 14%; note: read at 38.3 µM for the half of the compounds with a filed dose; 0% is about no effect
Giardia FBPA inh = Giardia lamblia aldolase inhibition; A8B2U2; purified Giardia FBPA; Potency, µM (top dose mostly 59.6 µM), inactives show at the top dose activity, negative = inhibition, usual class: inhibitors; actives 0.71% (n = 290,000); note: potency is the fitted concentration of half-maximal effect; % is set by controls: 0 for no effect and ±100 for the full control effect; nearly all actives have a fitted effect of over 55% in size
Target sequence (A8B2U2 whole entry, looked up): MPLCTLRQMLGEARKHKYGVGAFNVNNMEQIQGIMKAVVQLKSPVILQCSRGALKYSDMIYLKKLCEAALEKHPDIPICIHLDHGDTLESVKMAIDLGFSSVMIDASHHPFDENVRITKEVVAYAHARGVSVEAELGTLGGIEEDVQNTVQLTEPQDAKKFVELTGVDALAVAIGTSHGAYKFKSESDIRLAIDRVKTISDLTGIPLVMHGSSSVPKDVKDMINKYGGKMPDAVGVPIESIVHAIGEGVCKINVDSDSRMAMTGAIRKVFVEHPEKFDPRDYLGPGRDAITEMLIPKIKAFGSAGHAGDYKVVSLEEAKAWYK
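Giardia FBPA (40 nM reagent) was preincubated 10 min at RT with compound (up to 57.5 uM final), then substrate plus GAPDH/TPI/NAD/arsenate coupling system with diaphorase/resazurin was added; resorufin fluorescence (525/598 nm) was read after 20 min.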
* marks the source's active call; other numbers are inactive results; [ ] = another dose, or the depositor's remark. Unless noted, calls come from the whole dose curve; as a rule, active = well fitted curve in the direction sought with a large enough effect; inconclusive = small, poorly fitted or top-dose-only effect, or another doubt; inactive = no such curve, though single readings can be large; an effect the other way counts as inactive or inconclusive.

Screening Cc1cc2c(nc1C)CCCCN2C[C@H](C)O/N=C1/[C@H]2O[C@@H]2[C@@H](O)[C@H]2[C@H]1CCn1c(=O)n(-c3ccccc3)c(=O)n12 returned Giardia FBPA inh 0%[12.9 µM].
`CC(=NNC(=O)c1ccncc1)c1cccc(Cl)c1` gave Tb PYK inh 1%.
Screening Cc1ccc(C(=O)c2ccc(N3CCOCC3)c(F)c2)cc1 returned Sm TGR block -2%, LmPK inhibitor 1%, Shiga toxin inh 66*, Tb PYK inh 3%, CHX counter 62* and Giardia FBPA inh -4%.
For CCOC(=O)C1=NO[C@@]2(C=C(Br)C3(OCCCO3)[C@H]3O[C@H]32)C1 the results were Giardia FBPA inh 1%[12.9 µM].
For COc1cccc(-n2c(C)nn(CCOc3ccccc3)c2=O)c1 the results were Sm TGR block 7%, LmPK inhibitor -2%, Shiga toxin inh 61, Tb PYK inh 2%, CHX counter 13 and Giardia FBPA inh 2%.
`COc1ccc(Cc2nnc(Nc3ccc(Cl)cc3)[nH]c2=O)cc1` gave Sm TGR block 10%, LmPK inhibitor -5%, Shiga toxin inh 16, Tb PYK inh -2%, CHX counter 18* and Giardia FBPA inh 3%.
Screening Cc1cccc(OC(=O)CSc2nnc(-c3ccc4c(c3)OCO4)o2)c1C returned Sm TGR block inconclusive and Tb PYK inh -5%.
`Nc1ccc2c(c1)Cc1c(F)cccc1-2` gave Tb PYK inh 1%.
`CC(=O)Nc1nc(-c2ccc3ccccc3c2)cs1` gave Sm TGR block 7%, LmPK inhibitor 1%, Shiga toxin inh 87*, Tb PYK inh 1%, CHX counter 38* and Giardia FBPA inh 9%.
For Nc1nc2ccccc2n1CCOc1ccccc1Cl the results were Sm TGR block 7%, LmPK inhibitor -2%, Shiga toxin inh -8, Tb PYK inh 1%, CHX counter -5 and Giardia FBPA inh -4%.
`CS(=O)(=O)N1CCC(C(=O)Nc2ccc3c(c2)OCO3)CC1` gave Sm TGR block -20%, LmPK inhibitor -2%, Shiga toxin inh -13, Tb PYK inh -2%, CHX counter 8 and Giardia FBPA inh 0%.
For CC(=O)c1ccc(NC(=O)CNCC(c2ccccc2)N(C)C)cc1 (centres undefined) the results were Sm TGR block 2%, LmPK inhibitor -9%, Shiga toxin inh -10, Tb PYK inh 25%, CHX counter 2 and Giardia FBPA inh -20%.
`Nc1cc(=O)[nH]c(SCc2csc(-c3ccccc3)n2)n1` gave Sm TGR block 5%, LmPK inhibitor -2%, Shiga toxin inh 42, Tb PYK inh -3%, CHX counter 8 and Giardia FBPA inh 3%.
Screening CCOc1cc(/C=N\NC(=O)c2c(C)nc3ccccn23)ccc1O returned Sm TGR block 1%, LmPK inhibitor 4%, Tb PYK inh -16%, CHX counter 13* and Giardia FBPA inh -1%.
For Cc1ccc(NC(=O)c2ccc(S(=O)(=O)NCC3CCCO3)cc2)cc1 (centres undefined) the results were Sm TGR block 3%, LmPK inhibitor 2%, Shiga toxin inh 31*, Tb PYK inh 2%, CHX counter 9 and Giardia FBPA inh 0%.
Screening CCOC(=O)N1CCN(CC(=O)c2ccc(O)cc2O)CC1 returned Sm TGR block -17%, LmPK inhibitor 4%, Shiga toxin inh 34, Tb PYK inh 1%, CHX counter 7 and Giardia FBPA inh 13%.
`CC(=O)c1cccc(-n2c(CCC(=O)O)ccc2-c2ccccc2)c1` gave Sm TGR block 18µM*, LmPK inhibitor -2%, Shiga toxin inh 75*, Tb PYK inh -17%, CHX counter 40* and Giardia FBPA inh 10%.
`O=C(Nc1nc2c(s1)CCCC2)c1ccc2ncsc2c1` gave Sm TGR block -5%, LmPK inhibitor -1%, Shiga toxin inh 67*, Tb PYK inh -29%, CHX counter 41* and Giardia FBPA inh -12%.
`COc1ccc(C2/C(=C(/O)c3ccc(Br)cc3)C(=O)C(=O)N2C)cc1OC` (centres undefined) gave Sm TGR block 0%, LmPK inhibitor -6%, Shiga toxin inh -7, Tb PYK inh 1%, CHX counter -1 and Giardia FBPA inh 5%.
`Cc1cc(-c2ccc(F)cc2)n2ncc(-c3ccccc3)c2n1` gave Tb PYK inh -3%.
`CCCC(=O)c1ccc(N2CCOCC2)c(F)c1` gave Sm TGR block 0%, LmPK inhibitor -1%, Shiga toxin inh 68*, Tb PYK inh -3%, CHX counter 38* and Giardia FBPA inh 4%.
C(=C\c1nc(-c2cccnc2)no1)/c1ccccc1 was read as Sm TGR block -15%, LmPK inhibitor 9%, Shiga toxin inh 13, Tb PYK inh -4%, CHX counter 8 and Giardia FBPA inh inconclusive.
For CCN(CC)CCN(C)C(=O)CCc1nnc(-c2ccc(C)s2)o1 the results were Sm TGR block 12%, LmPK inhibitor -1%, Shiga toxin inh 34*, Tb PYK inh 7%, CHX counter 22* and Giardia FBPA inh 3%.
For Cc1cc(=O)oc2cc(NC(=O)CCC(=O)O)ccc12 the results were Sm TGR block 4%, LmPK inhibitor -1%, Shiga toxin inh -12, Tb PYK inh -2%, CHX counter -1 and Giardia FBPA inh 4%.
For Cc1cccc2c1N(CCCOc1ccccc1)C(=O)C2=O the results were Sm TGR block -35%, LmPK inhibitor -1%, Shiga toxin inh 1, Tb PYK inh -1%, CHX counter -3 and Giardia FBPA inh -15%.
COC(=O)C1=C(C)NC(=O)NC1c1ccccc1Cl (centres undefined) was read as Sm TGR block -1%, LmPK inhibitor 0%, Shiga toxin inh -2, Tb PYK inh 0%, CHX counter -3 and Giardia FBPA inh 2%.
For COc1ccc(NS(=O)(=O)c2ccc(NC(=S)NC(=O)c3ccc(Br)cc3)cc2)nn1 the results were Sm TGR block 40µM*, LmPK inhibitor 3%, Shiga toxin inh -8, Tb PYK inh -2%, CHX counter -2 and Giardia FBPA inh -6%.
Screening CCN1CCN(C(=O)c2cc3c(s2)-c2c(C)cccc2OC3)CC1 returned Sm TGR block -2%, LmPK inhibitor 2%, Shiga toxin inh 34*, Tb PYK inh -5%, CHX counter 29* and Giardia FBPA inh 4%.
For OCCCc1nc2n(n1)C(c1ccccc1)C=C(c1ccccc1)N2 (centres undefined) the results were Sm TGR block 25µM*, LmPK inhibitor 1%, Shiga toxin inh -17, Tb PYK inh 2%, CHX counter -3 and Giardia FBPA inh -13%.

Screening results: PubChem BioAssay, National Center for Advancing Translational Sciences (NCATS)
